Results on 40 molecules are retold here after PubChem BioAssay (NCATS).

Records with an inconclusive call do not appear. A number with no mark means an inactive call. Active and inactive are the calls of the source. Calls follow the shape of the full dose curve.
% is scaled to controls: 0 for no effect and ±100 for the full control effect; potency is read from the fitted curve at half-maximal effect.

This assay can be described thus: qHTS assay for small molecule disruptors of the mitochondrial membrane potential - 5 hr assay (AID 651755). Also: nearly all actives have a fitted effect of over 40% in size. Particulars: JC-1-type ratio dye; series mostly up to 92.2 µM; ratio change, negative = disruption: at the top concentration. From the text: National Center for Advancing Translational Sciences [NCATS]
NIH Chemical Genomics Center [NCGC]
National Institutes of Environmental Health Sciences [NIEHS]
National Toxicology Program [NTP]
Mitochondrial membrane potential (MMP), one of the parameters for mitochondrial function, is generated by mitochondrial electron transport chain that creates an electrochemical gradient by a series of redox reactions. This gradient drives the synthesis of ATP, a crucial molecule for various cellular processes. Measuring MMP in living cells is commonly used to assess the effect of chemicals on mitochondrial function. […] The dye accumulates in the mitochondria of healthy cells as aggregates, with red fluorescence. The mitochondrial potential collapses and the dye can no longer accumulate in the mitochondria and remains in the cytoplasm in monomers, with green fluorescence.
2,000 HepG2 cells in 5 uL/well were dispensed into black, clear-bottom 1536-well plates using a Multidrop Combi (Thermo Scientific) dispenser. The assay plates were incubated overnight at 37C to allow cells to attach to the wells, followed by the transfer of 23 nL compound or DMSO vehicle by a pin tool (Kalypsys). The plates were incubated for 5 hr at 37C and 5% CO2, followed by the addition of 5 uL of 2X Mito-MPS dye (BD Biosciences) into each well using Flying Reagent Dispenser (Aurora Discovery) and then following 30 min incubation at 37C. Fluorescence intensity (490nm excitation and 535nm emission for monomers; and 540nm excitation and 590nm emissions for aggregates) was measured using an Envision plate reader.
(In qHTS, concentration-response curves come from the screen itself.)
Take `CCOC(=O)C1OC1(C)c1ccccc1` (stereo not given): the “ratio change, negative = disruption” value was -9.22%.
Still for that read-out and setting: to `[O-][Cl+2]([O-])O` belongs 7.26%.
Same read-out and setting: in the case of `OCC(Cl)CCl` (stereo not given) it was -2.56%.
In the case of `CN(C)c1ccc(N)cc1`, the Potency is 29.8 µM (active).
On the same count and under the same terms, to `Nc1ccc(-c2ccc(N)c(Cl)c2)cc1Cl` belongs 37.6 µM (active).
For `CCC[N+](=O)[O-]`, the “ratio change, negative = disruption” value was 2.63%.
Same read-out and setting: in the case of `Clc1ccc(Cl)c(Cl)c1` it was 0.317%; in that of `COc1c(C(C)(C)C)cc([N+](=O)[O-])c(C)c1[N+](=O)[O-]`, 0.806%; in that of `Cc1cc(-c2cc(C)c(N)c(C)c2)cc(C)c1N`, -4.14%.
Still for that read-out and setting: in the case of `CCBr` it was 1.33%; in that of `N#C/C(N)=C(/N)C#N`, -0.848%; in that of `CC(=O)[O-].CC(=O)[O-].CC(=O)[O-].[Cr+3]`, -0.569%.
On to `CC(C)(Cl)[N+](=O)[O-]`, for which the “ratio change, negative = disruption” value is -0.956%.
On the same count and under the same terms, to `CC(C)[C@]12CC(=O)[C@H](C)[C@H]1C2` belongs 2.65%.
In the case of `CN(C)C(=O)Nc1ccc(Cl)cc1`, the “ratio change, negative = disruption” value is -1.58%.
`Cc1cc(-c2ccc(N)c(C)c2)ccc1N`: the “ratio change, negative = disruption” value was -12.4%.
For `Nc1ccc(-c2ccc(N)cc2)cc1`, the “ratio change, negative = disruption” value is -27.1%.
In the case of `Cc1ccc2c(C)cccc2c1`, the “ratio change, negative = disruption” value is -6.3%.
On to `O=C(Cl)OCc1ccccc1`, for which the “ratio change, negative = disruption” value is 0.939%.
As for `Nc1ccc([N+](=O)[O-])cc1[N+](=O)[O-]`, the Potency was 33.5 µM (active).
`COC(=O)Nc1nc2ccccc2[nH]1`: the “ratio change, negative = disruption” value was -1.73%.
As to `Cc1ccc(N)cc1C`, the “ratio change, negative = disruption” value was -0.41%.
In the case of `CCN(CC)N=O`, the “ratio change, negative = disruption” value was 3.57%.
Same read-out and setting: to `CCOC(=O)CC(SP(=O)(OC)OC)C(=O)OCC` (stereo not given) belongs -0.0045%.
The same measure, in the same setting: to `CN(C)C(=O)Cl` belongs -1.01%.
With `c1ccc(C2CO2)cc1` (stereo not given), the “ratio change, negative = disruption” value was 3.38%.
Still for that read-out and setting: to `O=[N+]([O-])c1ccccc1-c1ccccc1` belongs -0.283%; to `Nc1cc(Cl)ccc1Cl`, 6.94%.
Still for that read-out and setting: to `O=C(Cl)c1ccccc1F` belongs 0.491%; to `CCCCC#N`, 1.82%.
As for `O=S(=O)(O)F`, the “ratio change, negative = disruption” value is 0.797%.
Take `O=C(O)C(Br)Br`: the “ratio change, negative = disruption” value was 5.34%.
On the same count and under the same terms, in the case of `Nc1ccc(Cc2ccc(N)cc2)cc1` it was -1.73%; in that of `CCNCC`, 0.186%; in that of `Nc1ccc(Cl)c(Cl)c1`, -0.0007%.
As to `C=COC(C)=O`, the “ratio change, negative = disruption” value is -0.799%.
The same measure, in the same setting: in the case of `C=CC#N` it was 2.85%.
The same measure, in the same setting: to `CN(C)c1ccc(N(C)C)cc1` belongs -5.16%.
For the molecule `C=CC(=O)OCCN(C)C`, the “ratio change, negative = disruption” value was 0.295%.
Still for that read-out and setting: in the case of `Oc1cc(Cl)ccc1Cl` it was 0.135%.
